According to PubChem BioAssay (NCI):
About 83,000 compounds went through this panel and 20% of them were active in at least one assay; those are over-represented in the sample as a whole.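 Growth was measured after 48 h exposure to one concentration of compound in 96-well plates. Values under 10 count as active.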 Values without a mark were called inactive. Calls of active or inactive are those of the source.

Assays:
Experiment in all cases: NCI-60 one-dose screen, 48 h (100 = growth as untreated, 0 = no growth, -100 = all killed)
Conditions in all cases: 10 µM unless noted
SR leukemia = system: SR leukemia
RPMI-8226 leukemia = system: RPMI-8226 leukemia
OVCAR-8 ovarian = system: OVCAR-8 ovarian
OVCAR-5 ovarian = system: OVCAR-5 ovarian
OVCAR-4 ovarian = system: OVCAR-4 ovarian
SK-OV-3 ovarian = system: SK-OV-3 ovarian
IGROV1 ovarian = system: IGROV1 ovarian
OVCAR-3 ovarian = system: OVCAR-3 ovarian
HS 578T breast = system: HS 578T breast
NCI/ADR-RES ovarian = system: NCI/ADR-RES ovarian

Row | SMILES | growth (SR leukemia) | growth (RPMI-8226 leukemia) | growth (OVCAR-8 ovarian) | growth (OVCAR-5 ovarian) | growth (OVCAR-4 ovarian) | growth (SK-OV-3 ovarian) | growth (IGROV1 ovarian) | growth (OVCAR-3 ovarian) | growth (HS 578T breast) | growth (NCI/ADR-RES ovarian)
1 | COc1cc2c(cc1-c1c(C)noc1C)ncc1nc(C3CCCCC3)n([C@H](C)COC(F)F)c12 | 17.9% | 18.9% | 42% | 75.1% | 44.8% | 12.5% | 37.8% | 37.3% | 18.9% | 38.2%
2 | Cn1cc(-c2nonc2-c2c[nH]c3ccccc23)c2cccnc21 | 23.5% | 40.8% | 47.8% | 72.3% | 74.5% | 41.7% | 39.4% | 15.2% | 36.1% | 13%
3 | C=C1C(=O)O[C@H]2[C@H]1CC/C(COC(=O)NCCc1ccc(OC)c(OC)c1)=C\CC[C@@]1(C)O[C@@H]21 | 11.2% | 28.8% | 51% | 82.8% | 49.9% | 99.3% | 55.9% | 25.8% | 91.1% | 103%
4 | O=C(Cc1ccccc1Nc1c(Cl)cccc1Cl)NN1C(=O)/C(=C/c2ccc(Br)cc2)SC1=S | 132% | 106% | 100% | 100% | 114% | 100% | 97.7% | 109% | 96.4% | 105%
5 | O=C(COc1cccc(/C=C2\COc3ccccc3C2=O)c1)Nc1nccs1 | -73.8% (active) | -67% (active) | 20.3% | 81.8% | 97.2% | 99.8% | 5.16% (active) | 73.8% | -6.5% (active) | 45.6%
6 | Cc1cc(N2CCN(C)CC2)nc(NC2CCCC(Nc3ccnc4cc(Cl)ccc34)C2)n1 (stereo not given) | -31% (active) | -47.8% (active) | 5.87% (active) | 9.67% (active) | 20.3% | 18.6% | 10.5% | -18.7% (active) | -18.7% (active) | 18.7%
7 | Cc1cc(N2CCOCC2)nc(NCc2cc(Nc3ccnc4cc(Cl)ccc34)ccc2F)n1 | -41.3% (active) | -40.4% (active) | -48.9% (active) | -17.2% (active) | 3.65% (active) | -40.8% (active) | -14.1% (active) | -94.2% (active) | -14.2% (active) | -56.9% (active)
8 | COc1ccc(S(=O)(=O)N2CCN(C)CC2)cc1NC(=O)c1[nH]c(C)c2c1CCCCC2=O | 58.2% | 32.6% | 63% | 59.5% | 57% | 44.7% | 47% | 66.6% | 28.9% | 96.9%
9 | COc1ccc(-c2cc(Nc3ccnc(N4CCOCC4)n3)on2)cc1 | 31.1% | 25.2% | 37.2% | 46.6% | 62.1% | 43.2% | 43.1% | -17.6% (active) | 18.7% | 10.8%
10 | COc1ccc(/C=C/c2nc(-c3n[nH]c(=O)n3-c3ccccc3)c3ccccc3n2)cc1 | 92.6% | 89.6% | 98.9% | 96.1% | 91.4% | 94.8% | 99.1% | 101% | 100% | 100%
11 | CCc1c(Nc2ccccc2C)nc(N)[nH]c1=O | 85.9% | 104% | 119% | 92.3% | 107% | 109% | 93.4% | 110% | 115% | 109%
12 | O=C(COc1ccc(/C=C2\COc3ccccc3C2=O)cc1)Nc1nccs1 | -2.82% (active) | -0.182% (active) | 85% | 93% | 92.9% | 127% | 3.63% (active) | 95.8% | -38.3% (active) | 86.1%
13 | Clc1ccc2nc3nc4ccc[nH]c4cc3c2c1 | 39.6% | 65.5% | 87.4% | 127% | 49.2% | 98.1% | 52.9% | 83.1% | 92.2% | 88.3%
14 | CC(=O)c1cc2c(N)c(C(=O)Nc3cccc(F)c3C)sc2nc1C | 63.9% | 86% | 79.6% | 110% | 79.8% | 53.8% | 94.3% | 108% | 80.1% | 91.5%
15 | CCCCCCN(CCCCCC)CCC(O)c1ccc2ccccc2c1 (stereo not given) | 0.428% (active) | 7.65% (active) | 73.4% | 69.5% | 45.7% | 83.5% | 59.6% | 69.7% | 69.1% | 58%
16 | Cn1cc(C(=O)c2nc(-c3c[nH]c4ccc(F)cc34)no2)c2cc(F)ccc21 | 48.1% | 98.8% | 95.9% | 95.5% | 97.5% | 83.6% | 66.8% | 97.4% | 91.3% | 84%
17 | Cc1ccc2c(C(C[N+](=O)[O-])c3ccccc3F)c(-c3ccccc3)[nH]c2c1 (stereo not given) | 25.8% | 51.5% | 56.5% | 74.4% | 65.7% | 31.5% | 32% | 13.2% | 33.8% | 23.9%
18 | O=C1/C(=C/c2ccccc2)SC(=S)N1CCc1ccc(O)cc1 | 93.7% | 95.5% | 96.3% | 103% | 76.4% | 85% | 82.3% | 97.4% | 76.9% | 99.3%
19 | OCC(O)c1nc2ccc3[nH]ncc3c2c2c1CCCC2 (stereo not given) | -4.58% (active) | 10.2% | 10.8% | 10.2% | 50.4% | 40.9% | 10.4% | 16.1% | -10.5% (active) | 9.22% (active)
20 | O=c1oc2c(C(F)(F)F)cccc2cc1-c1csc(Nc2ccc(OCCF)cc2)n1 | 6.43% (active) | 15.9% | 4.22% (active) | 67.5% | 40.4% | 15.1% | 21.4% | -21.4% (active) | 22.7% | 17.5%
21 | CC1=C[C@H]2c3c(c(O)c(O)c4oc5c(C)cccc5c(=O)c34)[C@H](c3cc(O)c(O)c4oc5c(C)cccc5c(=O)c34)[C@H]2C(C)(C)C1 | 3.62% (active) | 23.4% | 18.1% | 30.4% | 11.3% | 19.1% | 1.21% (active) | 13.8% | -6.09% (active) | 4.23% (active)
22 | Clc1ccc2c(NCCCCNc3nc(N4CCOCC4)nc4ccccc34)ccnc2c1 | -18.9% (active) | -32.2% (active) | 9.88% (active) | 64.8% | -13.1% (active) | 64.5% | 44.9% | -71.2% (active) | 91.8% | 55.6%
23 | CC1=C/C(=C(\c2ccc(N(C)C)cc2)c2ccc([N+](C)(C)C)cc2)C=CC1=[N+](C)C | 60.8% | 2.54% (active) | 36.2% | 115% | 89.3% | 94% | 94.4% | 86.6% | 55% | 100%
24 | COc1ccc(CN2c3ccccc3Sc3ccccc32)cc1O | 16.1% | 24.4% | 22.1% | 86% | 45.7% | 29.1% | 30.2% | 7.47% (active) | 33% | 18.5%
25 | COc1cccc(/C=C2\SC(=Nc3ccc(NC(C)=O)cc3)NC2=O)c1OC | 94.8% | 96.7% | 93% | 91.7% | 100% | 91.3% | 103% | 111% | 70.5% | 102%
26 | NCCNc1nc(Nc2ccc(-c3nc4ccccc4[nH]3)cc2)c2cn[nH]c2n1 | -3.8% (active) | -11.7% (active) | 43.9% | 125% | 88.4% | 111% | 97.6% | 83.9% | 41.8% | 94.9%
27 | COc1cccc(/C=N/NC(=O)c2ccccc2Nc2ccnc(C(F)(F)F)c2)c1O | 30.3% | -18.8% (active) | 19.7% | 20.7% | 27.9% | 8.06% (active) | 4.92% (active) | 43.2% | 44.9% | 6.84% (active)
